Screening results: PubChem, several laboratories
Rows were chosen to be rich in hits. Some 2.3% of all compounds tested hit in one or more screens of this group.
Jurkat NFkB inh – inhibitors of induced NF-kB luciferase reporter, primary screen, TCR NF-kB activation inhibitor project, cell-based, luminescence, uHTS | Jurkat, PMA/ionomycin-induced NF-kB luciferase reporter | inhibition, % at 4 µM | hit rate 0.53% among 330,000; in the data active means inhibition above about 50%
Shn3 inh set2 – reduction of Shn3 3'UTR firefly luciferase signal, primary screen, Schnurri-3 inhibitor project, cell-based, Clone20 osteoblasts, set 2; hit rate 0.52% among 360,000; inhibition, % at 12.5 µM; Clone20 osteoblast Shn3 3'UTR firefly luciferase, 24 h; AID 588674, 2011;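 active means mean inhibition of at least 75% with every replicate also reaching 75%; inconclusive means mean inhibition at least 75% but some replicate below; inactive means mean inhibition below 75%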
EBV LMP1 NFkB – EBV LMP1-driven NF-kappaB luciferase reporter inhibitors, primary screen, cell-based, luminescence, single point | LMP1-induced NF-kappaB luciferase reporter cells | inhibition, % at 12.5 µM | hit rate 0.69% among 350,000 | AID 504558, 2011; in the data active means inhibition above about 41%; inconclusive means no clear call, values can overlap the other calls
TRPM1 prom inh – inhibitors of MITF-dependent TRPM1 promoter reporter, primary screen, cell-based, SK-MEL-5, single point, luciferase; hit rate 0.83% among 330,000; SK-MEL-5 TRPM1 promoter luciferase, 24 h; inhibition, % at 12.5 µM; AID 488899, 2010;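 active means mean inhibition across replicates of 60% or more, whatever share of single replicates reaches that level; inconclusive means some that reach 60%, reason not given; inactive means mean inhibition across replicates below 60%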
697 NFkB inh – inhibitors of PMA/ionomycin-induced NF-kB reporter, 697 cells, primary screen, B-cell NF-kB inhibitor project, cell-based, luminescence, uHTS. 697 B-cell NF-kB luciferase reporter, 16 h. hit rate 0.33% among 330,000. inhibition, % at 4 µM; in the data active means inhibition above about 35%
Gli-Sufu antag – Gli-Sufu pathway antagonists, primary screen, luciferase luminescence, Sufu-KO-LIGHT cells, uHTS; Sufu-KO-LIGHT fibroblasts, Gli luciferase reporter luminescence; hit rate 0.74% among 340,000; inhibition, % at 5 µM;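 active means inhibition above about 55%, limit read from the data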
Each line names hits and unclear results; the compound was inactive in the other large screens; ! = not active in a repeat.

COC(=O)c1cc2n(n1)CCN(Cc1ccccc1Cl)C2=O	EBV LMP1 NFkB 69.6
O=C(CNC(=O)C12CC3CC(CC(C3)C1)C2)N1CCCC(C(F)(F)F)C1 (configuration not stated)	none (no result: Jurkat NFkB inh, TRPM1 prom inh, 697 NFkB inh, Gli-Sufu antag)
Cn1nnnc1Sc1ncnc2scc(-c3cc4ccccc4o3)c12	EBV LMP1 NFkB 62, TRPM1 prom inh 100
CCOc1ccc2nc(SC3CC(=O)N(c4ccc(C)cc4)C3=O)sc2c1 (configuration not stated)	Shn3 inh set2 96
O=C(Nc1ccc(S(=O)(=O)N2CCCC2)cc1)c1ccc([N+](=O)[O-])o1	Shn3 inh set2 91 (no result: TRPM1 prom inh)
CC12CCC(C)(c3nc4ccccc4nc31)C2(C)C	none
COc1ccc2cc(-c3cc(C(=O)OCC(=O)NC4CCS(=O)(=O)C4)c4ccccc4n3)ccc2c1 (configuration not stated)	EBV LMP1 NFkB 50 (no result: Jurkat NFkB inh, 697 NFkB inh)
O=C(N/N=C/c1c(O)ccc2ccccc12)c1[nH]ncc1Br	Gli-Sufu antag 66.7
COc1ccc2c(c1OC)C(=O)N1c3ccccc3C(=O)N(c3ccc(F)cc3)C21 (configuration not stated)	none
CC(=O)c1ccccc1-c1csc2ncnc(Sc3nnnn3C)c12	none
Cc1ccc(NC(=O)CN2C(=O)S/C(=C\C(=O)Nc3ccc(Cl)cc3)C2=O)cc1	none (no result: Jurkat NFkB inh, 697 NFkB inh)
COc1cccc(NC(=O)c2cc3cccc(OC)c3o/c2=N\O)c1	none (no result: Shn3 inh set2, EBV LMP1 NFkB, TRPM1 prom inh, Gli-Sufu antag)
CSc1ccccc1OCc1cc(C(=O)N2CCC[C@H]2C(N)=O)no1	EBV LMP1 NFkB 63
CN1C(=O)C(CC(=O)NC2CCCCC2)SC1=Nc1ccccc1 (configuration not stated)	EBV LMP1 NFkB 64
COc1ccccc1C=NN=C(N)C(N)=NN=Cc1ccccc1OC	none (no result: Jurkat NFkB inh, 697 NFkB inh)
Cc1[nH]c2ccccc2c(=O)c1C(=O)/C=C/c1ccccc1	TRPM1 prom inh 85
CCOC(=O)N1CCN(C(=O)C2CCN(S(=O)(=O)N3CCC4(CC3)OCCO4)CC2)CC1	none
Cc1c(C(=O)Nc2nccs2)oc2ccccc12	none (no result: Jurkat NFkB inh, TRPM1 prom inh, 697 NFkB inh, Gli-Sufu antag)
Cc1c(CCOC(=O)C2C3CC4CC(C3)CC2C4)sc[n+]1CC(=O)c1ccc(Br)cc1 (configuration not stated)	TRPM1 prom inh 95!
O=C(c1ccccc1F)N1CCN(c2ccc([N+](=O)[O-])c(NCc3cccnc3)c2)CC1	none (no result: EBV LMP1 NFkB, TRPM1 prom inh)
O=C(NNC(=O)c1ccccc1-c1ccccc1C(=O)O)c1ccccc1	none
CCCCC#Cc1ccc2c(c1)COc1c3ccccc3nn1-2	none
COC(=O)C1C(=O)c2c([nH]c(C(=O)OCCOC(C)C)c2C)CC1C (configuration not stated)	none (no result: Shn3 inh set2, EBV LMP1 NFkB, TRPM1 prom inh)
COc1cc(/C=C(\C#N)C(=O)N2CCOCC2)ccc1OCc1ccccc1	none
COc1cccc(NC(=O)CN(C)C(=O)CCNC(=O)c2ccc(Br)cc2)c1	none
Cc1cc(C)nc(SCc2ccc(C(=O)N/N=C/c3ccc(C(=O)O)cc3)cc2)n1	none
CN(C)CCCN(C(=O)c1ccc(Cl)s1)c1nc2cc3c(cc2s1)OCO3	TRPM1 prom inh 83
COc1cccc(CN2CC(C(=O)N3CCSCC3)CCC2=O)c1 (configuration not stated)	none (no result: Jurkat NFkB inh, TRPM1 prom inh, 697 NFkB inh, Gli-Sufu antag)
COC(=O)[C@]1(Cc2ccccc2)N[C@H](CN(C)S(=O)(=O)c2ccc(OC)cc2)[C@@H]2C(=O)N(C)C(=O)[C@@H]21	none
CC(=O)c1c(C)oc2ccc(N(C(C)=O)S(=O)(=O)c3ccc(Cl)c([N+](=O)[O-])c3)cc12	TRPM1 prom inh 65.0
Cc1ccc(NC(=O)c2ccc(N/N=C/c3cccc(O)c3)c([N+](=O)[O-])c2)cc1	TRPM1 prom inh 78
Cc1nc(N/N=C/c2ccccn2)sc1C	Gli-Sufu antag 58 (no result: Jurkat NFkB inh, Shn3 inh set2, EBV LMP1 NFkB, TRPM1 prom inh, 697 NFkB inh)
COc1ccccc1CCNC(=O)c1ccc2nc[nH]c2c1	none
Cc1cc(C(=O)N2CCC(C(N)=O)CC2)c(C)o1	none
CCN(C(=O)COC(=O)c1cccnc1)c1cccc2ccccc12	none
Cc1ccc(-n2cc(CNCCc3cscn3)c(-c3ccc(F)cc3)n2)cc1	none
COc1ccc(Nc2oc(COc3ccc(Cl)cc3)nc2C#N)cc1	EBV LMP1 NFkB 46
CCOc1ccc(-c2noc(CCCC(N)=O)n2)cc1OC	none
C/C(=N/NC(=O)CNC(=O)c1ccccn1)c1ccccc1	none
O=C(COc1cccnc1[N+](=O)[O-])Nc1cccc2ccccc12	none
CCN1CCN(c2ccc(S(=O)(=O)N3CCCCC3)cc2NC(=O)c2ccc([N+](=O)[O-])o2)CC1	TRPM1 prom inh 95
Cc1ccc2[nH]c(=O)c(CN(Cc3ccccc3Cl)C(=O)N3CCOCC3)cc2c1	none
COc1ccc(OC)c(NC(=O)COC(=O)c2c3c(nc4ccccc24)CCCC3)c1	Shn3 inh set2 90
O=C1CC(Sc2nnc(-c3ccccc3O)o2)C(=O)N1c1ccccc1 (configuration not stated)	Shn3 inh set2 93
COc1ccc(NC(=O)COC(=O)c2c3c(nc4ccccc24)CCCC3)cc1	none
CC(=O)NC(c1cccc(F)c1)c1nc(-c2cccc(C(=O)O)c2)cs1 (configuration not stated)	none (no result: Jurkat NFkB inh, EBV LMP1 NFkB, TRPM1 prom inh, 697 NFkB inh, Gli-Sufu antag)
CCCNC(=O)c1cc(C2CCCCN2C(=O)c2ccccc2)on1 (configuration not stated)	none (no result: Jurkat NFkB inh, EBV LMP1 NFkB, TRPM1 prom inh, 697 NFkB inh, Gli-Sufu antag)
CCN1C(=O)C2(SC(NC(C)=O)=NN2C(C)=O)c2cc(C)cc(C)c21 (configuration not stated)	none
CC(C)c1cccc(-c2ccc3c(c2)S(=O)(=O)c2cccc(C(=O)NCc4ccccc4Cl)c2C3=O)c1	TRPM1 prom inh 82
COc1ccc(NC(=O)CCS(=O)(=O)c2ccc3c(c2)CCN3C(C)=O)cc1	EBV LMP1 NFkB 58.5
CCOc1ncccc1C(=O)Nc1nnc(C)s1	none
CCCN1C(=O)C2(SC(NC(C)=O)=NN2C(C)=O)c2cc(C)cc(C)c21 (configuration not stated)	EBV LMP1 NFkB 54 (no result: Shn3 inh set2)
CCOC(=O)/C(=C\c1ccc(Cl)cc1)c1nc2sc(C)c(C)c2c(=O)[nH]1	TRPM1 prom inh 78
CCOc1ccc(CNC(=O)C2CCN(c3nnc(C)c4c(C)n(-c5ccc(C)cc5)nc34)CC2)cc1	TRPM1 prom inh 95.0
O=C(Nc1nnc(SCc2ccc(F)cc2)s1)c1ccccn1	EBV LMP1 NFkB 45
C=CCN=C1NN=C(c2ccc3c(c2)OCCO3)CS1	EBV LMP1 NFkB 47, TRPM1 prom inh 69
CC(=O)c1sc(NC(=O)C2(F)C(F)(F)C(F)(F)C(F)(F)C(F)(F)C2(F)F)nc1C	Gli-Sufu antag 74.6
Clc1ccc(/C=N/NC2=Nc3cccc4cccc2c34)cc1	none
COc1cccc(CNC(=O)CCc2nc3cc(S(=O)(=O)N4CCOCC4)ccc3n2C)c1	none
